Compounds with a hit are over-represented: about 2.1% of the library has one in this group of screens.
KLF5 inhibitor – suppresses KLF5 promoter-driven expression; DLD-1 KLF5 promoter-luciferase reporter, luminescence; inhibition, % at 5 µM; 290,000 tested, 0.23% active;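 active means inhibition above a per-plate limit of that plate's mean compound inhibition plus 3 SD, cut at about 60% in these data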;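 further: 0% = DMSO wells and 100% = LY294002 at 200 µM; higher means less KLF5 promoter-driven luciferase light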
aSyn 5UTR inh – 5' untranslated region of α-synuclein, MLPCN primary screen; alpha-synuclein 5'UTR reporter, inhibitor activity; inhibition, % (tested at 7.5 µM); 300,000 tested, 0.82% active; in the data active means inhibition above about 60%;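 further: H4 neuroglioblastoma cells stably carrying SNCA 5'UTR luciferase fusion; 0% = DMSO wells and 100% = positive control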
HIF act – HIF pathway transcriptional activation | U2OS HRE-luciferase reporter, luminescence; normalized: DMSO 0%, desferrioxamine 100% | 300,000 tested, 0.32% active | activation, % at 7.5 µM (by protocol) | AID 1910;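 active means mean activation of at least 10% of the iron chelator positive control signal, with at least half of replicates also reaching 10%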
Wee1 degr inh – inhibitors of human Wee1 degradation; AID 1321; 220,000 tested, 1.2% active; HeLa Luc-Wee1K328M stability, luciferase luminescence; 100% = proteasome inhibitor MG132 effect; P30291; reporter increase, % at 5 µM;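 active means activation above the mean of all tested compounds plus 3 SD, set per screening run, cut at about 8.8% in these data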;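 further: cells exposed to compound for 20 h before luminescence read; 0% = DMSO alone and 100% = MG132 at 30 µM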
Target sequence (P30291 whole entry K328M): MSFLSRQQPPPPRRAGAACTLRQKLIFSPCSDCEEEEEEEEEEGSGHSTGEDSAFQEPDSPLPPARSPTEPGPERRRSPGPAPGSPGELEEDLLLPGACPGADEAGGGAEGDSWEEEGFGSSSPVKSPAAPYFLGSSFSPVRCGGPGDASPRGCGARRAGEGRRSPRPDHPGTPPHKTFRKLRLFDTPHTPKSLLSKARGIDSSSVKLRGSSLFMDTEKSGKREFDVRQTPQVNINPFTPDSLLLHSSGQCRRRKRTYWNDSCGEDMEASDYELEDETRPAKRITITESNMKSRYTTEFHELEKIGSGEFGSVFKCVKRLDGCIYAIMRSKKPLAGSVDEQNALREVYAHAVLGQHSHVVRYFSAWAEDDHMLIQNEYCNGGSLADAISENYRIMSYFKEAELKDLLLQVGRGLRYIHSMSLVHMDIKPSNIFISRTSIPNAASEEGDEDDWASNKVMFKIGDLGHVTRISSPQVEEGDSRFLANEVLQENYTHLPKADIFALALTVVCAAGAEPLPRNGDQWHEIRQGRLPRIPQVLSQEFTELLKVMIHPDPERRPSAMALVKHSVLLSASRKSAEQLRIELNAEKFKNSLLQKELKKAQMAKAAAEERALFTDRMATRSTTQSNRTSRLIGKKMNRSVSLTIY
Platelet DG rel – modulates dense granule release in human platelets; human platelet-rich plasma, SFLLRN dense granule ATP release, luminescence; inhibition, %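 (compounds screened at 7.5 µM in platelet-rich plasma)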; 300,000 tested, 0.22% active; AID 1663;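 active means mean replicate score, as percent of positive control, at or above 50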
* marks the source's active call; other numbers are inactive results; · = no result given.

SMILES | KLF5 inhibitor | aSyn 5UTR inh | HIF act | Wee1 degr inh | Platelet DG rel
COc1cc(/C=C2\SC(=S)N(CCC(=O)Nc3ccccc3)C2=O)cc(OC)c1OC | -56 | 13 | -3 | -1 | 15
C/C(=N\NC(=O)C1CCCN(S(=O)(=O)c2ccccc2)C1)c1ccccn1 (centres undefined) | -32 | 67* | 0 | 5 | 1
O=C(N/N=C/c1sc2ccccc2c1O)c1cccc2ccccc12 | -10 | 92* | 12* | 0 | -5
CC(C)c1ccc(/C=N/NC(=O)c2ccccc2Cl)cc1 | -9 | -38 | 3 | 8.9* | 3
COc1ccc(OC)c(N(CC(=O)Nc2cccnc2)S(=O)(=O)c2ccc(OC)c(OC)c2)c1 | 3 | 20 | 0 | 0 | 1
O=C(/C=C/c1ccco1)NC(=S)Nc1ccccc1 | -56 | -104 | 5 | · | 0
CC(=O)c1c(C)[nH]c(C(=O)Nc2ccc(C)cn2)c1C | -64 | 85* | -25 | -2 | -14
O=C(CSc1ccc(-c2ccccn2)nn1)NCc1ccc(Cl)cc1 | -21 | -4 | 0 | 3 | -2
CC(=O)c1ccc(N2CCN(C(=O)c3cccs3)C(C)C2)c(F)c1 (centres undefined) | 6 | -1 | 0 | · | -3
CC(C)C(c1nnnn1C1CCCC1)N1CCc2ccccc21 (centres undefined) | 4 | 15 | 0 | 0 | -1
CN1CCC(=NNC(=O)C(=O)Nc2ccccc2F)CC1 | -14 | -26 | 0 | 0 | 3
O=C(CSc1nnc(-c2ccc(F)cc2)c2ccccc12)Nc1ccccc1 | -3 | 4 | 1 | 10* | -17
CC1(C)Nc2ccccc2N(Cc2ccc([N+](=O)[O-])cc2)C1=O | 3 | 25 | -1 | 2 | 14
O=C(NCc1ccco1)/C(=C\c1cccs1)NC(=O)c1cccs1 | -15 | -13 | 0 | 3 | -4
COc1ccc(-n2c(SCC(=O)N3CCCCC3)nc3ccccc3c2=O)cc1 | -37 | 7 | 1 | · | -2
O=C(N/N=C/c1ccc([N+](=O)[O-])s1)c1ccccc1 | 3 | 68* | -4 | -2 | 0
COc1ccc2cc3c(N)nn(C(=O)c4ccccc4Cl)c3nc2c1 | -26 | 65* | 3 | -4 | 14
CCCC(=O)Nc1cccc(NC(=O)c2ccccc2Br)c1 | -16 | · | · | -3 | 86*
c1ccc(-c2cccc(-c3ccccn3)n2)nc1 | 53 | 77* | 212* | -4 | 5
COc1ccccc1-c1cc(C(F)(F)F)nc(S(=O)(=O)CCCC(=O)Nc2cccnc2Cl)n1 | -18 | · | · | 0 | ·
O=C(C1CCCN(Cc2ccccc2F)C1)N1CCc2ccccc2C1 (centres undefined) | -52 | 17 | 108* | -1 | -23
Cc1ccc(NC(=O)c2noc3c2CCc2ccccc2-3)cc1 | -110 | -205 | 5 | -3 | -1
COC(=O)C1=C(N)Oc2cc(C)n(Cc3cccnc3)c(=O)c2C1c1cc(OC)ccc1OC (centres undefined) | 1 | 9 | 0 | -2 | -31
CCCCCCCCCCOC(=O)Cn1c(COc2ccccc2OC)[n+](C)c2ccccc21 | 25 | 81* | 1 | · | 7
CCOC(=O)c1cnc(Nc2nc3ccccc3o2)nc1C | -110 | 86* | -2 | 2 | 17
SMILES | KLF5 inhibitor | aSyn 5UTR inh | HIF act | Wee1 degr inh | Platelet DG rel
Cc1cc(/C=N/n2cnnc2)c(C)n1-c1ccc(OCc2ccc(Cl)cc2Cl)cc1 | 57 | 113* | -3 | -3 | -6
Fc1ccccc1NC(=S)NCc1ccc2c(c1)OCO2 | -19 | -6 | 2 | 1 | 12
O=C(CCc1ccccc1)NNc1cc(N2CCCCC2)nc(N2CCCCC2)n1 | 20 | 82* | -2 | 1 | 13
CN1CCc2c(sc3c2C(=O)NC(c2cn(Cc4ccccc4)c4ccccc24)N3)C1 (centres undefined) | 1 | 64* | -1 | -3 | -5
Cc1ccc2nc(-c3cc(-c4ccccc4)no3)cn2c1 | -92 | 86* | -2 | 1 | 0
COc1ccc(Nc2c3c(nc4ccccc24)CCCC3)cc1OC | -34 | -21 | 0 | 2 | -9
CCOC(=O)Cn1c(=O)n(Cc2ccco2)c(=O)c2ccc(C(=O)NC3CCCC3)cc21 | -6 | 7 | 0 | 0 | 90*
O=C(C1=NN[C@@H]2C(=O)N(c3cccc(C(F)(F)F)c3)C(=O)[C@H]12)C(c1ccccc1)c1ccccc1 | -19 | -5 | 57* | -3 | -10
Cc1c(CNC(=O)C2CC2)c(-n2cccc2)n(Cc2ccccc2)c1C | -34 | 8 | 0 | 3 | 1
CC(C)(C)NC(=O)NC(=O)CN1CCCc2ccccc21 | -14 | · | · | -2 | ·
O=C(/C=C/Nc1ccccc1)c1ccccc1 | -63 | -33 | 2 | 4 | 37
CCCCn1c(N)c(N(CCC(C)C)C(=O)c2ccc(N3CCCC3=O)cc2)c(=O)[nH]c1=O | · | 14 | -2 | · | 29

Compound activity from PubChem BioAssay.
